From PubChem BioAssay AID686979 (National Center for Advancing Translational Sciences (NCATS), 2013) come the findings set out here.

“And” between values parts separate entries of the source, which are not always exact repeats. Equal entries are not always repeated. Screen size: about 420,000 compounds; about 50,000 (12%) were called active. Where a call stands in place of a potency, no number is given. Inconclusive results (about 26%) are left out. This excerpt belongs to a sample that is enriched for actives. A number with no mark means an inactive call. The call rests on the fitted dose curve; in most records, active means well fitted inhibition curve with a large enough effect; inconclusive means small, poorly fitted or top-dose-only effect; inactive means flat fitted curve, though single readings scatter.
Potency means the concentration at half of the fitted maximal effect.

This experiment can be described thus: qHTS for Inhibitors of human tyrosyl-DNA phosphodiesterase 1 (TDP1): qHTS in cells in presence of CPT. Further: nearly all actives have a fitted effect of over 55% in size. The settings on record: chicken DT40 Tdp1-/-;hTDP1 cells + 20 nM CPT, ATP luminescence, 48 h; series mostly up to 46.2 µM. The method in brief: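 Chicken DT40 Tdp1-/- cells complemented with human TDP1, 400 cells/well, exposed to compounds plus 20 nM camptothecin for at least 48 h at 37 C; viability read as ATP content by CellTiter-Glo luminescence.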
On the technique in general: qHTS replaces the single test concentration by a dilution series.
On to `O=C(Nc1ccc2ccccc2c1)/C(=C\c1ccc2c(c1)OCO2)NC(=O)c1ccco1`, for which the Potency entry was “inactive”. Consider `c1n[nH]c(NCc2ccc3c(c2)OCO3)n1`, for which the Potency entry was “inactive”. For the molecule `COc1cc(C2CC(=O)c3cnc(NC(C)=O)nc3C2)cc(OC)c1OC` (stereo not given), the Potency entry is “inactive”. In the case of `Cc1ccc(S(=O)(=O)NCC(=O)OCC(=O)N2CCc3ccccc32)cc1`, the Potency entry was “inactive”. Still for that read-out and setting: the same measure for `COc1ccc(S(=O)(=O)NC(CC(=O)NCc2ccccc2OC)c2ccco2)cc1` (stereo not given): “inactive”; for `Cc1cc(-c2ccc(C)c(S(=O)(=O)N3c4ccccc4CC3C)c2)on1` (stereo not given): 18.4 µM (active).

With `CN(CCOc1ccccc1)C(=O)c1cc(-c2ccco2)nc2ccccc12`, the Potency is 18.4 µM (active). Regarding `CCCNC(=O)C(CC)n1nc(CC)n2c(cc3oc(C)cc32)c1=O` (stereo not given), the Potency is 25.9 µM (active). For `Cc1nc2c(c(C)nn2-c2ccccc2)c(C)c1CCC(=O)NCCc1ccc(Cl)cc1`, the Potency result was “inactive”. In the case of `CCN1C(=O)[C@H]2[C@@H](c3ccc(C)cc3)N3C(=O)N(c4cccc(Br)c4)C(=O)[C@@]3(CC)[C@H]2C1=O`, the Potency result was “inactive”.

As for `CCN(CC)CCn1cnc2c1c(=O)n(CCOC(=O)c1cc(OC)c(OC)c(OC)c1)c(=O)n2C`, the Potency entry was “inactive”. Regarding `COc1cccc(-c2nc(Nc3ccncc3)c3ccccc3n2)c1`, the Potency is 8.2 µM (active). Turning to `CCc1cccc(C)c1NC(=O)COC(=O)CNC(=O)c1cccs1`, the Potency entry is “inactive”.

With `CC(=O)N(Cc1cc(=O)[nH]c2ccccc12)c1ccc(C)cc1C`, the Potency entry was “inactive”. With `Cc1ccnc(NC(=O)c2ccc(Cl)c([N+](=O)[O-])c2)c1`, the Potency entry was “inactive”. Turning to `Cc1ccc(S(=O)(=O)N2CCN(C)CC2)cc1C(=O)NC1CCCCC1`, the Potency entry was “inactive”. Consider `Cc1ccc(S(=O)(=O)N2CCOCC2)cc1C(=O)NC(=S)N(Cc1ccccc1)C(C)C`, for which the Potency entry is “inactive”. Regarding `O=C(COC(=O)/C=C/c1cccc(Cl)c1)NCCc1ccccc1`, the Potency result was “inactive”.

Turning to `O=C(NC(=S)Nc1ncccn1)c1ccccc1Br`, the Potency result is “inactive”. On the same count and under the same terms, the same measure for `O=C1OCC2=C1C(c1ccc(Cl)cc1)c1cc3c(cc1O2)OCO3` (stereo not given): 29.1 µM (active); for `Nc1nc(/C(=C/CC(=O)O)C(=O)N[C@@H]2C(=O)N3C(C(=O)O)=CCS[C@H]23)cs1`: “inactive”. Take `COc1ccc2c(c1)C(=O)Nc1cc(Cl)ccc1N2`: the Potency result was “inactive”. For `CCOC(=O)c1c(S(=O)(=O)N2CCCC(C(=O)NCc3cccc(C)c3)C2)c(C)n(C)c1C` (stereo not given), the Potency entry is “inactive”. Take `CCOc1ccc(CCN2C(=O)c3cccnc3C2=O)cc1OCC`: the Potency entry was “inactive”. With `COc1cc(OC)cc(-c2c(C#Cc3ccsc3)c3cc(-c4ccc(SC)cc4)ccc3n2C)c1`, the Potency entry was “inactive”. The same measure, in the same setting: the same measure for `Cc1cc(C)c[n+](-c2nc3ccccc3nc2[N-]S(=O)(=O)c2cccs2)c1`: “inactive”; for `O=C(NNC(=O)c1ccc(Cl)nc1)c1ccc(Br)cc1`: “inactive”; for `CC(C)Oc1ccc(CCC(=O)NNC(=S)NCc2ccccc2)cc1`: “inactive”. With `Cc1ccc(CN2C(=O)SC(Nc3ccccc3)C2=O)cc1` (stereo not given), the Potency entry is “inactive”. On the same count and under the same terms, the same measure for `Cc1cccc(C(=O)NNC(=O)CSc2nnc(C(C)C)n2C)c1`: “inactive”; for `CCOC1CS(=O)(=O)CC1OCC` (stereo not given): “inactive”; for `CCSc1nsc(NC(=O)Nc2ccccc2OC)n1`: “inactive”. On to `Cc1noc(C)c1COc1ccccc1C(=O)N(C)CC(=O)Nc1cccc(F)c1`, for which the Potency result was “inactive”. As to `COC(=O)c1ccc(NC(=O)CSc2nnc(C3CC3)n2C)cc1`, the Potency entry is “inactive”. Regarding `O=C(NCC(=O)N1CCN(c2ccccc2F)CC1)c1cccs1`, the Potency entry was “inactive”. For the molecule `CCC(=O)Nc1ccc2c(c1)nc(CCN1CCN(C)CC1)n2C`, the Potency result is “inactive”. On the same count and under the same terms, the same measure for `COc1ccc(N2CCN(c3ccc([N+](=O)[O-])cc3Cl)CC2)cc1`: “inactive”; for `COc1cccc(CN(C)C(=O)CC[C@H]2O[C@@H](n3cnc4c(NC(=O)c5ccccc5)ncnc43)[C@H](O)[C@@H]2O)c1`: “inactive”. Take `COc1ccc(-c2nnc(SC(=O)N3c4ccccc4Sc4ccccc43)o2)cc1`: the Potency is 8.2 µM (active). Consider `COc1ccc(CCNc2ncnc3sc(C(=O)N4CCCC4)c(C)c23)cc1OC`, for which the activity change, negative = growth inhibition was 3.59% [at 9.04 µM]. Regarding `CCC/C=C(\CCC)C(NC(=O)Cc1ccccc1)c1ccc(C(=O)OC)cc1` (stereo not given), the Potency was 18.4 µM (active). For the molecule `Cc1ccc(C(=O)N/C(=C\c2ccc(F)cc2)C(=O)NCCN2CCOCC2)cc1`, the Potency entry is “inactive”. For the molecule `NC(=O)C1=C[C@@H](c2ccc3c(c2)OCO3)C[C@@H](OCCCCO)O1`, the Potency result is “inactive”.

With `CN(C(=O)COC(=O)c1cc(-c2ccco2)nc2ccccc12)C1CCS(=O)(=O)C1` (stereo not given), the Potency result was “inactive”. As to `COc1ccc(NC(=O)NNC(=O)COc2cc(C)c(Cl)c(C)c2)c(OC)c1`, the Potency result is “inactive”. As to `COc1ccc(CCNC(=O)COC(=O)Cc2cccc(F)c2)cc1`, the Potency entry was “inactive”. Turning to `Cc1cccc(OCC(=O)N(Cc2ccc(C(C)C)cc2)Cc2ccco2)c1C`, the Potency is 16.4 µM (active). Take `Cc1c(C2=CCN(S(=O)(=O)c3ccc(Cl)cc3)CC2)c2ccccc2n1C`: the Potency result is “inactive”. As for `CC1CCN(C2=NC(=O)/C(=C/c3cn[nH]c3-c3ccccc3)S2)CC1`, the Potency result was “inactive”. `CC1CCN(C(=O)CSc2nnc(-c3ccco3)n2N)CC1`: the Potency result is “inactive”. Consider `CCCCN(C=O)c1c(CC)nc2c(OCc3ccccc3C(=O)OC)cccn12`, for which the Potency was 13 µM (active). The same measure, in the same setting: the same measure for `COc1ccc(/C(N)=N/OC(=O)CCCc2ccccc2)cc1`: “inactive”. `CCCC1(C(=O)OC)NC(c2ccco2)C2C(=O)N(C)C(=O)C21` (stereo not given): the Potency result is “inactive”. Take `CC(=O)NC(=O)c1ccccc1O`: the Potency entry was “inactive”. Same read-out and setting: the same measure for `COCCNc1nc(-n2nc(C)cc2C)nc2sc3c(c12)CCCC3`: 3.66 µM (active). `CCOc1n[nH]c(-c2ccccc2)n1`: the Potency entry is “inactive”. Consider `CN=C1SC(CC(=O)Nc2ccc(C(=O)O)cc2)C(=O)N1C` (stereo not given), for which the Potency result is “inactive”. `Clc1cccc(N=C2NN=C(c3ccc4c(c3)OCCO4)CS2)c1`: the Potency is 20.6 µM (active). Regarding `COC(=O)c1cc(NC(=O)Cc2ccccc2[N+](=O)[O-])ccc1Cl`, the Potency result was “inactive”. As for `Cc1ccc(C)c(C(C)NC(=O)C2CCCO2)c1` (stereo not given), the Potency entry was “inactive”. For `CCCCc1nc2c(=O)[nH]c3ccccc3c2o1`, the Potency result was “inactive”. Regarding `CCOC(=O)Cc1cccc(-c2cc(CCCCCCc3ccc(O[C@H]4O[C@H](COC(C)=O)[C@@H](OC(C)=O)[C@H](OC(C)=O)[C@@H]4OC(C)=O)c(-c4cccc(CC(=O)OCC)c4)c3)ccc2O[C@H]2O[C@H](COC(C)=O)[C@@H](OC(C)=O)[C@H](OC(C)=O)[C@@H]2OC(C)=O)c1`, the Potency result was “inactive”.

For the molecule `COc1ccc(NC(=O)c2ccc3nc(CCc4ccccc4)oc3c2)c(OC)c1`, the Potency result was “inactive”.

On to `CCCCCCC(=O)Nc1nc(C)c(-c2csc(Nc3cccc(OC)c3)n2)s1`, for which the Potency is 20.6 µM (active). Take `COCC(=O)Nc1c(C(=O)N2CCCC2)oc2ccccc12`: the Potency result was “inactive”. Consider `O=C(CCC(=O)c1cccs1)Nc1nc2ccccc2s1`, for which the Potency result is “inactive”. With `NS(=O)(=O)c1ccccc1NC(=O)c1c(O)c2ccccc2[nH]c1=O`, the Potency entry is “inactive”. On to `COc1cccc(C(c2c(O)cc(C)n(Cc3ccco3)c2=O)N2CCN(c3ccccc3)CC2)c1` (stereo not given), for which the Potency result is “inactive”. Regarding `Cc1ccc(Cl)cc1NC(=O)CSc1nccn1C`, the Potency entry was “inactive”.

In the case of `C=CCOc1ccccc1NC(=O)CN1C(=O)CNC1=O`, the Potency result was “inactive”. As for `CSc1ccccc1NC(=O)c1cc(Cl)sc1Cl`, the Potency entry was “inactive”.

Consider `Cc1sc2ccccc2c1CNC[C@H]1O[C@@H](n2ccc(=O)[nH]c2=O)[C@H](O)[C@@H]1O`, for which the Potency result was “inactive”. On to `S=C(NCc1ccc2c(c1)OCO2)NCc1ccco1`, for which the Potency result was “inactive”. Regarding `CCC(C(=O)Nc1cccc(-c2nc3cccnc3s2)c1C)c1ccccc1` (stereo not given), the Potency is 20.6 µM (active). As to `CCCN(CCC)CCNC(=O)Cn1cnc2sc(C)c(S(=O)(=O)N3CCC(C)CC3)c2c1=O`, the Potency result is “inactive”. `C=C(C)C(=O)O[C@H]1C/C(C)=C\C(=O)/C=C(\C)[C@H](O)[C@@H]2OC(=O)C(=C)[C@@H]21`: the Potency is 0.58 µM (active). Same read-out and setting: the same measure for `Cc1ccc(NC(=O)CCC(=O)c2ccc(Br)cc2)cc1`: “inactive”. As for `O=C(Nc1cccnc1Cl)c1cc(-c2cccc(Cl)c2)on1`, the Potency entry is “inactive”.

On to `CC(C)OC(=O)c1ccc(COc2ccc3ccc(=O)oc3c2)o1`, for which the Potency result is “inactive”. Consider `CCc1ccc(N2CC(C(=O)Nc3ccc(S(=O)(=O)Nc4nccs4)cc3)CC2=O)cc1` (stereo not given), for which the Potency result is “inactive”. Regarding `Cc1cc(C(=O)COC(=O)C2CC2)c(C)n1-c1ccc(F)cc1`, the Potency result is “inactive”. On the same count and under the same terms, the same measure for `O=C(NCc1ccco1)C(c1ccncc1)N(C(=O)Cn1nnc2ccccc21)c1ccccc1` (stereo not given): “inactive”.

On to `CN(C)c1ccc(/C=C/c2sc3ccccc3[n+]2C)cc1`, for which the Potency was 0.0447 µM (active). Same read-out and setting: the same measure for `C#CCOCCOCCOCCNc1nc(N2CCN(C(=O)CCCCCCCCCCNC(=O)[C@H]([C@@H](C)CC)n3cc(CCCCN=C(N)N)nn3)CC2)nc(N2CCN(C(=O)CCCCCCCCCCNC(=O)[C@H](CO)n3cc(CCCSC)nn3)CC2)n1`: 9.2 µM (active). Regarding `COC(=O)c1cccc(-n2[nH]nnc2=S)c1`, the Potency entry is “inactive”. On the same count and under the same terms, the same measure for `CC1(C(=O)NCc2cccc3ccccc23)CCN1Cc1ccc(-c2ccccc2)o1` (stereo not given): 23.1 µM (active); for `COc1cc(NC(=S)N2CCCC(C)C2)cc(OC)c1OC` (stereo not given): “inactive”; for `C[C@@H]1CN([C@@H](C)CO)C(=O)c2cc(NS(C)(=O)=O)ccc2O[C@@H](C)CCCCO[C@H]1CN(C)C(=O)Nc1ccc2c(c1)OCO2`: “inactive”. On to `COc1ccc(NC(=O)CNC(=O)Cn2ccc3ccccc3c2=O)c(OC)c1`, for which the Potency entry was “inactive”.

For `Cc1cc(/C=C2/NC(=O)NC2=O)c(C)n1-c1cccnc1`, the Potency result is “inactive”. As to `CCC1(CC)C(=O)C2=C3C1[C@H](C(=O)OC)C=C(C(=O)OC)C[C@H]3[C@H]1C(=O)N(Cc3ccccc3)C(=O)[C@H]1[C@H]2C` (stereo not given in full), the Potency is 4.61 µM (active). In the case of `O=C(OCCOc1ccccc1F)c1cc(S(=O)(=O)N2CCOCC2)ccc1F`, the Potency entry is “inactive”. In the case of `Cc1cc(=O)oc2cc(OCC(=O)N3CCN(c4ccc(F)cc4)CC3)c(Cl)cc12`, the Potency entry was “inactive”. Turning to `Cc1ccc(NC(=O)Nc2sc3nc4n(c(=O)c3c2C)CCC(C)CC4)c(Cl)c1` (stereo not given), the Potency is 11.6 µM (active). On to `CN(C)S(=O)(=O)c1ccc(C(=O)NCCN=C2NS(=O)(=O)c3ccccc32)cc1`, for which the Potency result was “inactive”. With `Cc1ccc(Nc2nc3ccccc3nc2-n2nc(C)cc2C)c(Cl)c1`, the Potency entry is “inactive”. For `O=C(Nc1nnc(S(=O)(=O)N2CCCCCC2)s1)c1cccc(Br)c1`, the Potency is 5.8 µM (active) and 25.9 µM (active). For the molecule `CCCCCc1ccc(-c2cn(Cc3ccc4ccccc4c3)nn2)cc1`, the Potency entry is “inactive”. Consider `COc1ccccc1C1/C(=C(/O)c2ccc(C)cc2)C(=O)C(=O)N1Cc1ccco1` (stereo not given), for which the Potency result was “inactive”. Consider `O=C(Cc1ccccn1)c1ccc(O)cc1O`, for which the Potency entry is “inactive”.

With `COC(=O)c1ccc(COC(=O)c2cnccn2)cc1`, the Potency result was “inactive”. The same measure, in the same setting: the same measure for `COc1cccc(Cn2c(=O)cnc3cncnc32)c1`: 1.46 µM (active). With `O=C(CC1C(=O)NCCN1CC(c1ccccc1)c1ccccc1)NCC1CCOCC1` (stereo not given), the Potency result is “inactive”. `CCOc1ccc(NC(=O)CC2C(=O)N(c3ccccc3)C(=O)N2CCOC)cc1` (stereo not given): the Potency result is “inactive”. On to `CC(C(=O)Nc1ccc(F)c(F)c1F)N1CCCCCC1` (stereo not given), for which the Potency entry is “inactive”.
